The text below walks through data of PubChem BioAssay (NCATS).

Values joined by “and” are separate entries in the source; they are usually repeats but may differ in a detail not shown here. Equal values may be shown once. Results filed as inconclusive are left out. Entries that show only a call come without a potency. Active and inactive are the calls of the source. Unless noted, calls follow the shape of the dose curve; as a rule, active = well fitted curve in the direction sought with a large enough effect; inconclusive = small, poorly fitted or top-dose-only effect, or another doubt; inactive = no such curve, though single readings can be large; an effect the other way counts as inactive or inconclusive.

Sequence of Cytochrome P450 2C19 (Homo sapiens) (P33261 whole entry, looked up): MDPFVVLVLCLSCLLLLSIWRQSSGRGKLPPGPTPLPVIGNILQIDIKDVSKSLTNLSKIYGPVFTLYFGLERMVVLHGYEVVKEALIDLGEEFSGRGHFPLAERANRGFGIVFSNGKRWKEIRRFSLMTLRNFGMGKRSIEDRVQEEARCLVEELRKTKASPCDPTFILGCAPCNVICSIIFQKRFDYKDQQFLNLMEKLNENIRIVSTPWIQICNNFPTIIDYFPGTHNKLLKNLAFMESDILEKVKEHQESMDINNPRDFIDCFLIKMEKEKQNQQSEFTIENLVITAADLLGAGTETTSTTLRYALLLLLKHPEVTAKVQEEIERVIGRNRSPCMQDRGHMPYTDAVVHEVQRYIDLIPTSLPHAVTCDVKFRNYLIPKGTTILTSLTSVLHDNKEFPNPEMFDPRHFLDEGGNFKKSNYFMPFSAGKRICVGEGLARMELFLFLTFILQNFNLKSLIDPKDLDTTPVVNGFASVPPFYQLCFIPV

Test system in one experiment: not listed separately
The experiment in a line: qHTS Assay for Identification of Small Molecule Antagonists for NFkB Signaling Pathway (AID 895; active = well fitted inhibition curve with a large enough effect in the signal ratio, with a control signal flat, not every such curve was filed as active; the % refers to the signal ratio; also: potency is read from the fitted curve at half-maximal effect). Particulars: NFkB beta-lactamase reporter cells, FRET ratio 460/530, stimulated with 10 pM TNF alpha; series mostly up to 38.3 µM. In short, it runs like this: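 NFkB-bla ME-180 cervical carcinoma cells with beta-lactamase reporter under NFkB response element; compounds added, then TNF alpha at 10 pM final (EC50), 5 h at 37 C. LiveBLAzer substrate 2 h, room temperature; emission 460/530 nm at 405 nm excitation.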
Take `COc1cc2c(cc1OC)-c1cc(=Nc3c(C)cc(C)cc3C)n(C)c(=O)n1CC2`: the Potency was 5.62 µM (active).

As to `O=c1[nH]c(=O)n([C@H]2C[C@H](O)[C@@H](CO)O2)cc1Br`, the Potency entry was “inactive”.

For `Cc1nc2sccn2c(=O)c1CCN1CCC(=C(c2ccc(F)cc2)c2ccc(F)cc2)CC1`, the Potency was 5.01 µM (active). For `C[C@]12CCC(=O)C=C1CC[C@@H]1[C@@H]2C(=O)C[C@@]2(C)[C@H]1CC[C@]2(O)C(=O)CO`, the Potency entry is “inactive”. On to `N[C@@H](COP(=O)(O)O)C(=O)O`, for which the Potency result was “inactive”.

The target of a further experiment is Cytochrome P450 2C19 (Homo sapiens) (UniProt P33261). Kind of experiment: qHTS Assay for Inhibitors and Substrates of Cytochrome P450 2C19 (AID 899). Also: nearly all actives have a fitted effect of over 60% in size. Also: potency is read from the fitted curve at half-maximal effect. As to conditions: recombinant CYP2C19, luciferin-H EGE luminescence; series mostly up to 57.1 µM. In short, it runs like this:
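In 50mM KPO4, the reaction held 5nM enzyme and KM-level (10uM) Luciferin-H EGE; it ran 60 min at 37C after NADPH regeneration and a 10 min compound preincubation. Luminescence values were scaled to 57uM ketoconazole as complete inhibition.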
On the technique in general: In qHTS, concentration-response curves come from the screen itself.
Take `C[C@H](CS)C(=O)N1CCC[C@H]1C(=O)O`: the Potency result was “inactive”. Same read-out and setting: the result for `COc1ccc2c(c1OC)C(=O)O[C@@H]2[C@H]1c2c(cc3c(c2OC)OCO3)CCN1C` reads 0.158 µM (active); that for `N[C@@H](COP(=O)(O)O)C(=O)O`, “inactive”; that for `C[N+](C)(C)CCOC(N)=O`, “inactive”.

Test system in another experiment: not listed separately
Kind of experiment: Confirmation and Secondary Assay for Modulators of Hemoglobin Beta Chain Splicing at IVS2 654 locus (AID 910).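 Also: per-well total GFP intensity by laser scanning cytometry after 2-day treatment.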 Particulars: HeLa EGFP-654 splicing reporter, GFP fluorescence, 48 h; series mostly up to 46.1 µM. The gist of the method:
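HeLa cells stably carrying EGFP interrupted by mutant beta-globin IVS2-654 intron (CMV-driven) were treated with compound for 2 days at 37C; corrected splicing was scored as total peak GFP intensity per well (488 nm excitation, 500-520 nm emission).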
Turning to `CCn1nc(C(=O)O)c(=O)c2cc3c(cc21)OCO3`, the call was inactive.

As to `CCCN(CCC)CCc1cccc2c1CC(=O)N2`, the outcome was inactive.

With `O=C(O)CCCCCCCC(=O)O`, the call was inactive.

With `Fc1ccc(C(c2ccc(F)cc2)N2CCN(C/C=C/c3ccccc3)CC2)cc1`, the molecule was called inactive.

As for `COCCc1ccc(OCC(O)CNC(C)C)cc1` (configuration not stated), the call was inactive. On the same count and under the same terms, the result for `CC(C)COCC(CN(Cc1ccccc1)c1ccccc1)N1CCCC1` (configuration not stated) reads “inactive”; that for `CC(C)NCC(O)c1cc(O)cc(O)c1` (configuration not stated), “inactive”; that for `Nc1c2c(nc3ccccc13)CCCC2O` (configuration not stated), “inactive”.

On to `C=CCc1ccccc1OCC(O)CNC(C)C` (configuration not stated), for which the result was inactive. `Nc1ncn([C@@H]2O[C@H](CO)[C@@H](O)[C@H]2O)c(=O)n1`: the molecule was called inactive.

Test system in a further experiment: not listed separately
Kind of experiment: qHTS Assay for Identification of Small Molecule Agonists for Hypoxia Response Element Signaling Pathway (AID 914; active = well fitted activation curve with a large enough effect in the signal ratio, with a control signal flat, not every such curve was filed as active; the % refers to the signal ratio). As to conditions: ME-180 (cervical carcinoma) HRE-bla reporter, beta-lactamase ratio, CoCl2, 17 h; active compounds read high. The gist of the method:
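ME-180 cells carrying an HRE-driven beta-lactamase reporter were treated with compounds in a titration series plus an EC50 level of CoCl2 for 17 h at 37 degrees Celsius; CCF4 readout as the 460nm/530nm ratio gave AC50 values.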
On to `CC(=O)OCC1=C(C(=O)O)N2C(=O)[C@@H](NC(=O)Cc3cccs3)[C@H]2SC1`, for which the activation was -3.15% (inactive). Same read-out and setting: the result for `O=C(O)CP(=O)(O)O` reads 5.52% (inactive) and -2.23% (inactive); that for `COCCCC/C(=N\OCCN)c1ccc(C(F)(F)F)cc1`, 24.7% (inactive).
